Measured values published in PubChem BioAssay AID2284422 (EPA ToxCast).
The source made the active and inactive calls. The calls were made as follows: active = hit-call score of the fitted dose curve at least 0.9, where 1 is the maximum; inactive = score below 0.9.

Assay: CCTE_Deisenroth_DEVTOX-GLR_Meso_CellCount: Viability Assessment in CCTE's DevTox GLR-Meso Assay, Deisenroth Lab
Experimental: CCTE_Deisenroth_DEVTOX-GLR_Meso assay is a cell-based, multiplex-readout assay that uses RUES2-GLR, a human pluripotent cell line, with measurements taken at 48 hours after chemical dosing in a 384-well microplateCCTE_Deisenroth_DEVTOX-GLR_Meso_CellCount is 1 of 4 assay components calculated from the CCTE_Deisenroth_DEVTOX-GLR_Meso assay and it measures cell count. Using fluorescent nuclei staining, gain-of-signal activity can be used to understand changes in cell viability with fluorescent microscopy. It is designed to make measurements of nuclei counts as a surrogate for cell number, as detected with optical fluorescence microscopy by Perkin Elmer Harmony nuclei detection algorithm. To generalize the intended target to other relatable targets, this assay component is annotated to the cell cycle intended target family, where the subfamily is cytotoxicity.Data from the assay component CCTE_Deisenroth_DEVTOX-GLR_Meso_CellCount was analyzed as 1 assay endpoint. The endpoint the percent change in cell count relative to the 0.2% DMSO control in the CCTE_Deisenroth_DEVTOX-GLR_Meso assay. Furthermore, this assay endpoint can be referred to as a primary readout, because this assay has produced multiple assay endpoints where this one serves as a measure of cytotoxicity.
All assay protocols are aligned to the DevTox GLR-Endo assay workflow. Cells are seeded into 384-well microplates for 24 hours prior to initiating differentiation in defined media for a total duration of 48 hours. A total of two chemical exposures are administered in 24-hour intervals during the 48-hour differentiation period. At the assay termination point, cells are fixed and stained with a fluorescent dye demarcating the nucleus. High-content imaging is used to acquire brightfield and fluorescent channel images across 5 fields per well. Cell identification and mean biomarker fluorescence intensities are calculated with image analysis software to determine the total cell counts for viability assessment and the biomarker expression frequency for each lineage-dependent assay. A typical experimental design tests a 10-point concentration series (1 nM - 200 uM) for 28 compounds in single technical replicate. Assay plate controls include non-differentiated pluripotent cells (baseline control), lineage-specific differentiated cells (differentiation control), and DMSO solvent exposed differentiated cells (solvent control). Experiments typically comprise a minimum of four experimental replicates (n=4).

Compound	AC50	outcome
CC1=C(/C=C/C(C)=C/C=C/C(C)=C/C(=O)O)C(C)(C)CCC1	18.5 µM (active)	–
Nc1nc2ncc(CNc3ccc(C(=O)N[C@@H](CCC(=O)O)C(=O)O)cc3)nc2c(=O)[nH]1	–	inactive
O=c1[nH]cc(F)c(=O)[nH]1	4.95 µM (active)	–
Nc1cccc2c1C(=O)N(C1CCC(=O)NC1=O)C2=O (stereo unspecified)	–	inactive
CC(C)(c1ccc(O)cc1)c1ccc(O)cc1	33.5 µM (active)	–
O=C1CCC(N2C(=O)c3ccccc3C2=O)C(=O)N1 (stereo unspecified)	–	inactive
CC1(C)S[C@@H]2[C@H](NC(=O)Cc3ccccc3)C(=O)N2[C@H]1C(=O)O	–	inactive
CS(=O)(=O)OCCCCOS(C)(=O)=O	57.8 µM (active)	–
O=C1NC(=O)C(c2ccccc2)(c2ccccc2)N1	100 µM (active)	–
CC1=C(/C=C/C(C)=C/C=C/C(C)=C\C(=O)O)C(C)(C)CCC1	18.6 µM (active)	–
CCCC(CCC)C(=O)O	–	inactive
CC(=O)Nc1ccc(O)cc1	–	inactive
CN(Cc1cnc2nc(N)nc(N)c2n1)c1ccc(C(=O)N[C@@H](CCC(=O)O)C(=O)O)cc1	–	inactive
CC/C(=C(/CC)c1ccc(O)cc1)c1ccc(O)cc1	2.86 µM (active)	–
CCN(CC)CCNC(=O)c1c(C)[nH]c(/C=C2\C(=O)Nc3ccc(F)cc32)c1C	1.18 µM (active)	–
O=C1NS(=O)(=O)c2ccccc21	–	inactive
